Test results taken from PubChem BioAssay AID828 (The Scripps Research Institute Molecular Screening Center, 2007).
Hit rate of the full screen: of about 140,000 compounds, about 550 (0.39%) were called active. This is one part of a sample in which actives are shown more often than they occur. A number with no mark means an inactive call. No stated cut-off is given here; in the data, active means inhibition above about 27%; inactive means the rest.

Target: Galanin receptor type 2 (Homo sapiens) (UniProt O43603)
Sequence (O43603 whole entry, looked up): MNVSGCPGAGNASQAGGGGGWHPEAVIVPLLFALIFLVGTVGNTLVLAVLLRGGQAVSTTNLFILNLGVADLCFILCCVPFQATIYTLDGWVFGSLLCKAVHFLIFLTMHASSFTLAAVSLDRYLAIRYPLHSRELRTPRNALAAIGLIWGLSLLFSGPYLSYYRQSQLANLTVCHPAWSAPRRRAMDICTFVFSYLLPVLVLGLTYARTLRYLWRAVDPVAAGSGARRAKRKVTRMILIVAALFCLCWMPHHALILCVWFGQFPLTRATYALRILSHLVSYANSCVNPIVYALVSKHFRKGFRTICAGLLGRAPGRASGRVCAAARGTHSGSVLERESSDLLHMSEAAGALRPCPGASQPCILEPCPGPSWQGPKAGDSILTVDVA
Experiment: blockers of human galanin receptor 2 – cell-based, primary screen (AID 828);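 further: cells stimulated with galanin 1-16 at roughly its EC80; 0% = agonist challenge control and 100% = basal control without agonist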
Details: GALR2-expressing cells, antagonist mode; at 4 µM; active compounds read high

Row | SMILES | inhibition
1 | Cc1ccc(-c2nc(-c3cccnc3)sc2CC(=O)Nc2ccc(C)c(Cl)c2)cc1 | 8.6%
2 | CSc1ccccc1-c1nnc(-c2ccc(Cl)cc2)o1 | 14.1%
3 | NS(=O)(=O)c1ccc(NC(=O)COC(=O)C2(c3ccc(F)cc3)CCCC2)cc1 | 10.9%
4 | Cc1cc(C)c[n+](-c2nc3ccccc3nc2[N-]S(=O)(=O)c2cccs2)c1 | -5.36%
5 | O=C(COc1cccc(F)c1)Oc1ccc(C(=O)c2ccccc2)cc1 | 5.19%
6 | Cc1cccc(-n2c(C)cc(/C=N/NC(N)=S)c2C)c1 | -7.75%
7 | O=C(CN1CCc2ccccc21)NC(c1ccccc1)c1ccccc1 | -11.2%
8 | CC(=O)Nc1ccc(S(=O)(=O)NC(C)C(=O)OCC(=O)NC2CCCC2)cc1 (centres undefined) | 11.3%
9 | O=[N+]([O-])c1ccccc1SNc1ccccn1 | 0.95%
10 | CCOC(=O)/C(=N\Nc1cc(Cl)ccc1Cl)N1CCN(C)CC1 | -4.67%
11 | C/C(CC1CC(C)(C)OC1=O)=N/Nc1nc(-c2ccccc2)cs1 (centres undefined) | 7.6%
12 | COc1ccc(C2CC(c3cccs3)=NN2C(=O)COC(=O)c2cc3ccccc3cc2O)cc1OC (centres undefined) | 12.7%
13 | CSc1ccc(/C=N/NC(=O)c2cccc(Cl)c2)cc1 | 9.93%
14 | CN(C)S(=O)(=O)c1cccc(NC(=O)COC(=O)C2(c3ccccc3F)CCCC2)c1 | 31.7% (active)
15 | CCCOC(=O)c1c(NC(=O)c2cnn3c2NC(c2ccccc2)CC3C(F)(F)F)sc2c1CCCC2 (centres undefined) | -6.74%
16 | COc1ccc(NC(=O)c2nc(-n3nc(C)cc3C)ccc2Cl)cc1Cl | -4.22%
17 | O=C1C2C3C=CC(C4CC34)C2C(=O)N1c1nccs1 (centres undefined) | -7.75%
18 | c1ccc(-c2nnc(SCc3nc4ccccc4[nH]3)o2)cc1 | 27.2% (active)
19 | CC(Cc1cccs1)NC(=O)c1cccc(Cl)c1 (centres undefined) | 3.36%
20 | CN(c1nc2ccccc2n2c(-c3ccco3)nnc12)S(=O)(=O)c1ccccc1 | 3%
21 | COc1ccc(NC(=O)COC(=O)c2ccc(NS(=O)(=O)/C=C/c3ccccc3)cc2)cc1 | 9.83%
22 | COc1cccc(NC(=O)Cc2ccc(C)cc2)c1 | 4.68%
23 | COc1cc(C(=O)NNC(=O)c2ccc(S(=O)(=O)N3CCCCC3)cc2)cc(OC)c1OC | 9.59%
24 | C=CCNC(=O)/C(=C\c1cccc([N+](=O)[O-])c1)NC(=O)c1ccccc1 | 3.63%

Row | SMILES | inhibition
25 | CCCn1nc(C(=O)Nc2ccc3nc(C)sc3c2)c2ccccc2c1=O | -3.02%
26 | CCc1ccc2c(c1)C1(NN=C(c3ccccc3)S1)C(=O)N2 (centres undefined) | 28.2% (active)
27 | c1ccc2[nH]c(-c3nc4ccccc4[nH]3)nc2c1 | 35.5% (active)
28 | O=C(CC1SC(=Nc2ccccc2)N(Cc2ccccn2)C1=O)Nc1cccc(Cl)c1 (centres undefined) | -2.96%
29 | COc1ccccc1C(=O)N1CC2(C)CC1CC(C)(C)C2 (centres undefined) | 1.39%
30 | Cn1c(-c2ccco2)nc2cc3ccccc3cc21 | 29.7% (active)
31 | COc1ccc(/C=C(\C#N)C(=O)NCCCn2ccnc2)cc1 | 8.04%
32 | CC1CCc2sc(C(=O)N/N=C/C3CCCCC3)cc2C1 (centres undefined) | -7.82%
33 | O=C(Oc1cccc(N2C(=O)C3C4c5ccccc5C(c5ccccc54)C3C2=O)c1)c1ccco1 (centres undefined) | 1.71%
34 | Cc1ccc(F)cc1NC(=O)Cc1nn(C)c(=O)c2ccccc12 | 39.3% (active)
35 | CCCCCCCCCOC1OC(CO)C(O)C(O)C1NC(C)=O (centres undefined) | -2.61%
36 | CCN(C(=O)COC(=O)c1cc(NS(=O)(=O)c2ccc(Cl)c([N+](=O)[O-])c2)ccc1O)C1CCCCC1 | -12.1%
37 | O=C(Cc1cccs1)Nc1cccc(-c2nc3ccccc3[nH]2)c1 | 12.3%
38 | O=C(Nc1ccc2c(c1)OCO2)c1ccc(N2C(=O)c3ccccc3C2=O)cc1 | -3%
39 | CN1c2ccccc2-c2nc3ccccc3n2C1c1ccco1 (centres undefined) | -6.2%
40 | O=C(NCCc1ccccc1)C1CCN(S(=O)(=O)c2ccc(Br)s2)CC1 | -2.64%
41 | O=C(COc1ccccc1F)NNC(=O)c1ccc(N2CCCCC2)c([N+](=O)[O-])c1 | -5.34%
42 | Cc1ccc(C(=O)N2CC(=O)Nc3ccccc32)o1 | -5.68%
43 | C/C(=N\Nc1ccc([N+](=O)[O-])cc1)c1ccc(-n2nncc2C(C)(C)C)cc1 | -1.64%
44 | Cc1ccc(S(=O)(=O)/N=S(\C)C(C)C)cc1 (centres undefined) | 0.24%
45 | COc1ccc(NS(=O)(=O)c2ccc(NC(=O)c3ccc(N(C)S(C)(=O)=O)cc3)cc2)cc1 | 3.65%
46 | Cc1ccc(-n2nc(C)c(/C=N/NC(=O)c3cccs3)c2Cl)cc1 | -3.43%
47 | COc1ccc([N+](=O)[O-])cc1NC(=O)c1ccc(N(Cc2ccccc2C)S(C)(=O)=O)cc1 | 10.8%
48 | COCC(C)NC(=O)c1ccc(-n2nc(C(F)(F)F)cc2-c2cccs2)cc1 (centres undefined) | -1.6%

Row | SMILES | inhibition
49 | c1ccc(-c2[nH]ncc2-c2nc3ccccc3[nH]2)cc1 | 0.69%
50 | CCCc1nc2c([nH]1)C(c1cccnc1)C(C#N)=C(N)O2 (centres undefined) | 1.63%
51 | O=C(Nc1ccc(Cl)cc1)c1ccsn1 | 12.1%
52 | O=C(NC(Nc1nc2ccc([N+](=O)[O-])cc2s1)(C(F)(F)F)C(F)(F)F)c1ccccc1 | 88.7% (active)
53 | COC(=O)Cc1cc(=O)oc2c(C)c(O)ccc12 | 39.2% (active)
54 | O=C(CC1NCCNC1=O)Nc1cc(Cl)cc(Cl)c1 (centres undefined) | -4.41%
55 | CC(C)(C)N(Cc1ccccc1)C(=O)COC(=O)CCc1c[nH]c2ccccc12 | 1.11%
56 | COc1ccc(NS(=O)(=O)c2cc(NC(=O)/C=C/c3cc(OC)c(OC)c(OC)c3)ccc2N2CCCCC2)cc1 | 5.85%
57 | CNC(=O)/C(C#N)=C/c1c(F)cccc1Cl | 20.6%
58 | CC(C)/C=N/NC(=O)c1cc(Br)ccc1O | 10.3%
59 | COc1ccc(/C=C/C(=O)Nc2ccc3c(c2)OCCO3)cc1OC | 12.7%
60 | COc1cccc(-c2ccc(C#N)c(SCC(=O)NCCc3ccc(Cl)cc3)n2)c1 | 6.63%
61 | CN(C)c1ccc(-n2cccc2/C=N/n2cnnc2)cc1 | 0.57%
62 | CC[C@H]1CN2CCc3cc(OC)c(OC)cc3[C@@H]2C[C@@H]1C[C@H]1NCCc2cc(OC)c(OC)cc21 | 95% (active)
63 | COc1ccc(NC(=S)NCC2CCN(c3ccc(OC)cc3)C2)cc1 (centres undefined) | -2.41%
64 | CCOC(=O)C1(S(=O)(=O)c2ccccc2)CCN(Cc2ccccc2)CC1 | -2.88%
65 | COc1ccc(/C=C/C(=O)Nc2ccc(C34CC5CC(CC(O)(C5)C3)C4)cc2)cc1OC | 27.3% (active)
66 | COc1ccc(C(=O)Nc2sc(C)c(C)c2CN2CCOCC2)cc1 | 3.47%
67 | CC(=O)COc1ccc2c(-c3ccccc3)cc(=O)oc2c1 | -10.7%
68 | Cc1ccc(-c2nc3ccccc3[nH]2)cc1N | 4.32%
69 | C=CCNC(=S)NNC(=O)c1ccc(Br)o1 | 0.37%
70 | Cc1cccc(-c2nc3ccccc3c(=O)n2NC(=O)Cc2ccc(Cl)cc2)c1 | -8.75%
71 | O=C(CCc1[nH]c2ccccc2c1Sc1ccccc1)N(CCO)CCO | -2.04%
72 | COC(=O)COc1ccc2oc(=O)cc(C)c2c1 | 4.15%

Row | SMILES | inhibition
73 | N#Cc1ccccc1Sc1ccccc1C(=O)OCC(=O)NC1CCCCC1 | -1.21%
74 | CN(c1ccccc1)S(=O)(=O)c1cccc(NC(=O)Cc2c(F)cccc2Cl)c1 | 6.13%
75 | Cc1ccc(-n2c(C)cc(C(=O)CSc3nnc4ccccn34)c2C)cc1 | 3.5%
76 | COc1ccc(-c2cc(C(=O)NC(Cc3c[nH]c4ccccc34)C(=O)O)c(C)o2)cc1OC (centres undefined) | 2.65%
77 | CCN1CCCC1CNc1ncnc2c1[nH]c1ccc(F)cc12 (centres undefined) | 13.1%
78 | COc1ccc(OC)c(/C=C/C(=O)OCC(=O)Nc2ccc3c(c2)OCCO3)c1 | 4.33%
79 | CC(C)COP(=O)(c1ccc(N(C)C)cc1)C(Nc1ccccc1)c1cccnc1 (centres undefined) | 3.84%
80 | CCCSc1nc2[nH]ncc2c(=O)[nH]1 | -7.72%
81 | C=CCNC(=O)COC(=O)c1ccccc1C(=O)N(C)C1CCCCC1 | -14.8%
82 | CC(C)(C)NCCCOc1ccc(Cl)cc1C(C)(C)C | -7.15%
83 | CCOC(=O)Cc1csc(NC(=O)CSc2ccc(Br)cc2)n1 | 6.81%
84 | CC1CN(C(=S)SCC(=O)c2ccccc2)CC(C)O1 (centres undefined) | -1.6%
85 | CCC(CC)c1nnc(NC(=O)/C=C/c2ccco2)s1 | 8.13%
86 | O=C(NCCc1ccccc1)C1CCC(Cn2c(=O)c3ccccc3n(Cc3cccnc3)c2=O)CC1 (centres undefined) | -3.73%
87 | CCOC(=O)c1cc2c(=O)n3ccccc3nc2n(CC(C)C)c1=NC(=O)c1c(-c2c(F)cccc2Cl)noc1C | -2.98%
88 | S=c1[nH]nc(-c2cccnc2)n1/N=C/C(Cl)=C\c1ccccc1 | 18%
89 | O=C(CNC(=O)c1ccc(-c2ccccc2)cc1)OCc1ccc(Cl)cc1 | 9.65%
90 | C=C1c2cc(CC)ccc2NC(=O)N1c1ccc(C)cc1 | 5.36%
91 | O=C(N/N=C/c1ccccn1)C12CC3CC(CC(C3)C1)C2 | -0.89%
92 | O=C(NNC(=S)Nc1ccc(Br)cc1Cl)c1ccco1 | 1.63%
93 | CCCCN(C)CCC(=O)Nc1ccc(Cl)cc1 | 9.01%
94 | Cc1cc(C(=O)COc2ccccc2[N+](=O)[O-])c(C)n1-c1cccc(S(=O)(=O)N2CCOCC2)c1 | -3.23%
